# Sampled rows, rich in hits. Any-hit rate of the full collection: about 12%.
# Sfp PPTase inh: Sfp phosphopantetheinyl transferase inhibition; Potency, µM, inactives show largest response in the series, negative = inhibition, usual class: inhibitors; Q9F4F7; actives 3.5% (n = 310,000); Biochemical Sfp PPTase activity, qHTS;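 also: the enzyme is Sfp with the accession as filed and its product quenches rhodamine fluorescence; 0% = enzyme reaction without inhibitor and -100% = no enzyme wells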
#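 Step 1, compound plus 15 nM Sfp-PPTase, 15 min, room temperature. Step 2, add rhodamine-CoA (5 uM) and BHQ-2-YbbR (12.5 uM). Step 3, read 525/598 nm fluorescence at 0 and 30 min.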
# L3MBTL1 inh: L3MBTL1 (human) inhibition; Q9Y468; AlphaScreen L3MBTL1–H3K9me1 peptide binding; Potency, µM (highest dose often 57.1 µM), for inactives: at the top dose activity, negative = inhibition, actives largely listed as inhibitors; actives 0.66% (n = 230,000); also: % is scaled to controls: 0 for no effect and ±100 for the full control effect; nearly all actives have a fitted effect of over 60% in size
#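 Read-out is AlphaScreen signal from streptavidin donor and nickel chelate acceptor beads (10 ug/mL final each) bridging L3MBTL1 (50 nM) and biotinylated K9-monomethylated H3(1-15) peptide (75 nM), after 30 min compound exposure at room temperature.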
# G9a block: inhibitors of human histone lysine methyltransferase G9a. G9a H3K9 monomethylation, AlphaScreen, 2 h. Potency, µM (doses to about 102 µM), for the others: at the highest dose activity, negative = inhibition, actives largely listed as inhibitors. actives 8.8% (n = 350,000); also: % is scaled to controls: 0 for no effect and ±100 for the full control effect; nearly all actives have a fitted effect of over 75% in size
#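 AlphaScreen detection with an anti-monomethyl H3K9 antibody quantified product after a 2 h room-temperature reaction containing 500 nM biotinylated H3K9 peptide, 20 µM SAM and 20 nM enzyme, which had been preincubated 15 min with compound.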
# BAZ2B inh: blocks human BAZ2B; Q9UIF8; AlphaScreen BAZ2B-H3K14Ac peptide displacement; Potency, µM (titrated, usually from 114 µM), for inactives: top-dose activity change, negative = inhibition, usual class: inhibitors; actives 4.4% (n = 360,000); AID 504333; also: % is scaled to controls: 0 for no effect and ±100 for the full control effect; nearly all actives have a fitted effect of over 60% in size
#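 AlphaScreen displacement of biotin-H3(5-23)K14Ac peptide (50 nM final) from BAZ2B (50 nM final) in PBS pH 7.4, 0.01% Tween-20; complex preformed 30 min RT, then compounds (top 110 uM) 30 min RT, beads 20 min dark.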
# HP1b binding inh: blocks HP1-beta chromodomain binding to methylated histone tails. Potency, µM (doses to about 114 µM), inactives show at the highest dose activity change, negative = inhibition, hits mostly inhibitors. AlphaScreen HP1-beta / biotin-H3K9me3 peptide binding. P83916. AID 540317. actives 0.56% (n = 390,000); also: nearly all actives have a fitted effect of over 70% in size
#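 Compound inhibition of the preformed complex between 50 nM HP1-beta and 50 nM biotinylated H3K9me3 peptide was read by AlphaScreen. Buffer was PBS pH 7.4 with 0.01% Tween-20. Incubations ran 30 min at room temperature, with 10 ug/mL donor/acceptor beads.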
# JMJD2A Tudor inh: JMJD2A Tudor domain (human) inhibition; O75164; AlphaScreen JMJD2A-Tudor / H3K4me3 peptide binding; Potency, µM (highest dose often 114 µM), for inactives: top-dose activity change, negative = inhibition, most hits filed as inhibitors; actives 4.4% (n = 390,000); AID 504339; also: % is scaled to controls: 0 for no effect and ±100 for the full control effect; nearly all actives have a fitted effect of over 50% in size
# * hit, by the source's call; u = inconclusive; x = no result given; ! = not confirmed by another sample; [ ] = remark or other dose. Calls follow the shape of the dose curve; as a rule, active = well fitted curve in the direction sought with a large enough effect; inconclusive = small, poorly fitted or top-dose-only effect, or another doubt; inactive = no such curve, though single readings can be large; an effect the other way counts as inactive or inconclusive. Potency is read from the fitted curve at half-maximal effect.
SMILES,Sfp PPTase inh,L3MBTL1 inh,G9a block,BAZ2B inh,HP1b binding inh,JMJD2A Tudor inh
COc1ccc(/C=C2\Sc3ccc(C(=O)NCC4CCCO4)cc3N(C)C2=O)cc1 (stereo not drawn),50µM*,x,13µM*,-37%,-4%,u
FC(F)(F)c1ccccc1-c1nc(NCc2cccs2)c2ccccc2n1,29%,x,11%[0.501 µM],x,x,x
Nc1c(C(=O)N/N=C/c2ccc(F)cc2)oc2nc(-c3ccccc3)cc(-c3ccco3)c12,-8%,-18%,28µM*,-22%,13%,-32%
CCCCN(C)C(=O)c1ccc2c(c1)NC(=O)C(CC(C)C)N2 (stereo not drawn),x,x,7%[59 µM],2%,-4%,-12%
COc1c(C)cccc1C(=O)NCc1ccc2c(c1)OCO2,-1%,x,15%,-12%,73%,-10%
BrC(=C\c1ccccc1)/C=N/N1CCN(Cc2ccccc2)CC1,2%,-15%,45µM*,u,u,u
O=[N+]([O-])c1ccccc1/C=N/N1CCN(c2ccc(Cl)cc2)CC1,5%,u,18µM*,14µM*,u,u
COc1ccc(OC)c(CN2CCC(Cc3ccccc3)CC2)c1,-22%,-2%,x,56µM*,u,50µM*
O=C(Nc1nnc2n1CCS2)c1ccco1,56µM*,x,1.8µM*,13µM*,20%[57 µM],1.6µM*
CCC(C(=O)NC(C)(C)C)N(Cc1ccco1)C(=O)CNS(=O)(=O)c1ccc(OC)cc1 (stereo not drawn),13%,x,-5%,-15%,16%,-5%
COC/C=C/c1cc(F)c(S(=O)(=O)N2CCN(S(=O)(=O)c3ccc4c(c3)OCCO4)CC2)cc1F,x,x,x,x,x,-13%
Cc1cc(C)n(-c2nnc(C)n2/N=C/c2cc(Br)ccc2OCc2ccccc2)n1,28µM*,-3%,u,-38%,8%,-32%
CC(C(=O)O)N1C(=O)/C(=C/C=C/c2ccco2)SC1=S (stereo not drawn),50µM*,1.1µM*,3.2µM*,2.5µM*,u,3.2µM*
Cc1occc1-c1nnc(SCC(=O)c2c[nH]c3ccccc23)n1C,50µM*,-6%,40µM*,-22%,-26%,56µM*
CCC(=O)c1cc(Br)ccc1OCC(=O)N1CCN(S(=O)(=O)c2ccccc2)CC1,x,x,x,x,18%,-12%
CCn1cnc2cc(NCc3ccc(Br)cc3)ccc21,-1%,x,13µM*,45µM*,u,14µM*
O=C(O)CCC(=O)Nc1ccc2c(c1)Cc1cc(NC(=O)CCC(=O)O)ccc1-2,-8%,x,39%[0.501 µM],u,3%,89µM*
C/C(=N\NC(=O)c1ccc(N(C)C)cc1)c1ccc(C)c(C)c1,14%,0%,45µM*,-7%,9%,-22%
O=C(Oc1ccc(Br)cc1C(=S)N1CCOCC1)c1ccc([N+](=O)[O-])cc1[N+](=O)[O-],50µM*,x,8.9µM*,u,u,u
CC(=C/c1ccc(C(C)C)cc1)/C=N/NC(=O)Cn1nnnc1N,17%,-3%,7%,u,48%,-23%
c1ccc2c(CN3CCSCC3)cccc2c1,u,-8%[2.29 µM],-5%[0.501 µM],u,u,20µM*
COC(=O)[C@@]1(Cc2ccc(OC)cc2)[C@H]2c3cc(C(=O)N(C)C)n(CCc4ccc(OC)c(Br)c4)c3C[C@H]2CN1C(=O)c1ccccc1,-7%,u,40µM*,u,x,x
CCOc1ccc2c(c1)[C@@H]1C=CC[C@@H]1[C@H](c1ccccc1Cl)N2,x,x,11µM*,28µM*,u,45µM*
COC(=O)c1ccc(C2Nc3ccc(/C(C)=N/NC(=O)C(OC)c4ccccc4)cc3C3C=CCC32)cc1 (stereo not drawn),u,-9%,7.1µM*,56µM*,-21%,79µM*
COc1ccc(/C=N/NC(=O)C2c3ccccc3-c3ccccc32)cc1,6%,-4%,45µM*,-4%,29%,-19%
SMILES,Sfp PPTase inh,L3MBTL1 inh,G9a block,BAZ2B inh,HP1b binding inh,JMJD2A Tudor inh
O=C(NCCCCCCNC(=O)c1ccncc1)c1ccncc1,-1%,5%,x,12%,26%,-8%
Cc1nc(SCc2ccc(Cl)c(Cl)c2)n[nH]1,13%,6%,16%,1%,34%,-10%
FC(F)(F)c1cc(-c2ccc(Cl)cc2)nc(NCc2cccnc2)n1,79µM*,x,34%[12.7 µM],12%,40%,7%
CCc1n(CC(O)COC2CCCCC2)c2ccccc2[n+]1C (stereo not drawn),-13%,7%,x,u,23%,-5%
O=C(N/N=C/C=C/c1ccco1)c1cnccn1,10µM*,7.1µM*,45µM*,14%,7%,50µM*
CCN(CC)CCOC(=O)c1cccnc1,15%,x,-26%[12.7 µM],x,x,x
COc1ccc(-c2noc(CNC(=O)c3cc(OC)c(OC)c(OC)c3)n2)cc1,x,x,1%[59 µM],-9%,15%,-9%
CCOc1ccc(N/C(C)=C/C(=O)c2ccc3c(c2)OCCO3)cc1,u,-7%,x,u,-30%,u
CC(=O)c1sc2nc(-c3cccs3)ccc2c1N,50µM*,x,1.6µM*,2%,-3%,25µM*
Cn1nnnc1Sc1ncnc2scc(-c3ccc4ccccc4c3)c12,x,x,x,x,x,-17%
COc1ccc(/C=C/C(=O)Nc2ccc(-n3nncc3-c3ccccc3)cc2)cc1OC,-3%,-11%,45µM*,2%,-14%,-18%
O=C(CCl)N1N=C(c2ccco2)CC1c1ccco1 (stereo not drawn),-37%,x,50µM*,45µM*,50µM*,45µM*
Cc1[nH]c2ccccc2c1C(c1ccncc1)N1CCN(c2ccccc2F)CC1 (stereo not drawn),9%,-12%,11µM*,u,-22%,u
COc1cc(C(=O)OCC(=O)NC(=O)NC2CCCCC2)cc(Cl)c1OC,x,-2%,0%[59 µM],5%,21%,-10%
O=C(CCOc1ccccc1)N(Cc1cccnc1)c1nc2c(F)cc(F)cc2s1,x,x,-21%[59 µM],1%,39%,-18%
CCNC(=O)CCSc1nnc(-c2ccncc2)o1,20%,16%,0%,-18%,0%,-11%
COC(=O)c1ccc(NC(=S)N2CCN(C(=O)c3ccco3)CC2)cc1,45µM*,x,32µM*,-21%,9%,-7%
COC(=O)c1ccc2c(c1)N(C)S(=O)(=O)c1cnc(SCC(=O)C(C)(C)C)nc1-2,12%,-8%,5µM*,-15%,24%,-18%
Cc1cccc2sc(N(Cc3cccnc3)C(=O)C3CCCCC3)nc12,x,x,-4%[59 µM],12%,61%,8%
Cc1cccc(NC(=O)c2c([N+](=O)[O-])cnn2C)c1,13%,-2%,13%,1%,48%,-18%
CC(=O)C1=C(O)C(=O)N(CCc2c[nH]c3ccccc23)C1c1ccc(C)cc1 (stereo not drawn),15%,-11%,45µM*,-16%,17%,-26%
